{"source": "PubChem BioAssay"}
{"target": "Tumor necrosis factor receptor superfamily member 10B (Homo sapiens) (UniProt O14763)", "sequence (O14763 whole entry, looked up)": "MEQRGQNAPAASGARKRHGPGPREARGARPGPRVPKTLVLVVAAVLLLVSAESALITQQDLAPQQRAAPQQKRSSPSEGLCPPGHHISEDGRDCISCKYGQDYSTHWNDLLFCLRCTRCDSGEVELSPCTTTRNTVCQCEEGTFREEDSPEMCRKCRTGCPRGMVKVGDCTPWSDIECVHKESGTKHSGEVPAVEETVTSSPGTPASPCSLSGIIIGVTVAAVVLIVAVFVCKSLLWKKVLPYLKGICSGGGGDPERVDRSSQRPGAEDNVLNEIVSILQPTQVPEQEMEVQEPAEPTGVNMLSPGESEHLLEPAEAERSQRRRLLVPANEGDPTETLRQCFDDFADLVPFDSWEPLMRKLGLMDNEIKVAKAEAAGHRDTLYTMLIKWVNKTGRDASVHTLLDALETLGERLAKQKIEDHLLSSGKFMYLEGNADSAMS", "assay": "viability loss of caspase-8 NB7 cells with TRAIL – with/without TRAIL, luminescence panel, confirmation (AID 651596)", "conditions": "NB7 neuroblastoma + caspase-8, TRAIL sensitization, NB7 Caspase-8, with TRAIL, mean of runs, at 10 µM, stronger effect = higher value", "units": {"activity": "%"}}
{"compound": "Cc1nc2nc(C)n(CCN3CCOCC3)c(=O)c2c(-c2cccc([N+](=O)[O-])c2)c1C(=O)CCCCCCCCCCN1CCC(c2ccccc2)(c2ccccc2)CC1", "activity": 92.6}
{"compound": "CCC(=O)c1ccc(OCC(=O)OCC(=O)N2CCCc3ccccc32)cc1", "activity": -9.15}
{"compound": "CC(C)[C@@H](CO)NC(=O)c1ccc2c3n(nc2c1)-c1ccccc1CO3", "activity": 71.1}
{"compound": "COc1ccc2cc(-c3ccccc3)ncc2c1", "activity": 63.8}
{"compound": "O=C(OCn1ncc(Cl)c(Cl)c1=O)c1ccc(C(F)(F)F)cc1", "activity": 95.2}
{"compound": "CC(C)(C)c1ccc(C(=O)Nc2cnccn2)cc1", "activity": 78.5}
{"compound": "COC(=O)c1cccc(NC(=O)c2cc3ccccc3o2)c1", "activity": 57.4}
{"compound": "CN1/C(=C/C(=O)c2cccs2)Sc2ccccc21", "activity": 60}
{"compound": "O=C(/C=C/c1ccco1)Nc1ccc2c(c1)OCCO2", "activity": 71.8}
{"compound": "CC(C)n1c(/C=C/c2ccccc2)nc2ccccc21", "activity": 63.2}
{"compound": "Cc1ccc(C(=O)Nc2ccc3c(c2)OCO3)cc1", "activity": 75.8}
{"compound": "O=C(COc1ccc2c(c1)OCO2)Nc1nccs1", "activity": 52.9}
{"compound": "O=C(CC1SC(=O)N(Cc2cccc3ccccc23)C1=O)Nc1nccs1", "note": "(centres undefined)", "activity": 33}
{"compound": "N#Cc1cc2c(nc1SCC(=O)Nc1nccs1)CCCCC2", "activity": 67.8}
{"compound": "C/C(=N\\NC(=O)c1ccncc1)c1cccc(NC(=O)c2ccc(C(C)(C)C)cc2)c1", "activity": 85.5}
{"compound": "COc1ccc(C(=O)NC(=O)Nc2cc(C)ccn2)cc1", "activity": 95.3}
{"compound": "CCN(CC)S(=O)(=O)c1cccc(NC(=O)Nc2cccc(C(F)(F)F)c2)c1", "activity": 78.2}
{"compound": "CCOC(=O)c1cn2nc(N3CCCCC3)ccc2n1", "activity": 52.5}
{"compound": "C#CCN(C[C@@H]1[C@@H](OC(=O)NCc2ccccc2F)[C@@H](OC(=O)NCc2ccccc2F)Cn2c(=O)ccc(=O)n21)S(=O)(=O)c1ccc(C)cc1", "activity": 95}
{"compound": "COc1cc(NC(=O)c2cc3cccc(OC)c3o2)cc(C(=O)Nc2cccc(C(F)(F)F)c2)c1", "activity": 36.8}
{"tested_on": "not listed separately", "assay": "viability loss of caspase-8 NB7 cells with TRAIL – with/without TRAIL, luminescence panel, confirmation (AID 651596)", "conditions": "NB7 neuroblastoma + caspase-8, without TRAIL, NB7 Caspase-8, without TRAIL, mean of runs, at 10 µM", "units": {"activity": "%"}}
{"compound": "COC(=O)CSc1nc2cc(OC)ccc2cc1C#N", "activity": 70}
{"compound": "COc1ccc(-n2cc(C(=O)c3ccccc3O)cn2)cc1", "activity": 29.7}
{"compound": "N#C/C(=C(/O)c1ccc([N+](=O)[O-])s1)c1nc2ccccc2[nH]1", "activity": 25}
{"compound": "CCCc1cc2c(=O)c(-c3ccc4c(c3)OCCO4)coc2cc1OC(=O)c1ccco1", "activity": 66.4}
{"compound": "COc1ccc(C(=O)Nc2cccc(/C=C/c3nc4ccccc4c(=O)[nH]3)c2)cc1", "activity": 60.9}
{"compound": "Cc1ccc(C(=O)Nc2ccc3nccnc3c2)cc1", "activity": 74.8}
{"compound": "CCOC(=O)c1cccc(N2C(N)=NC(N)=NC2(C)C)c1", "activity": 69.5}
{"compound": "Cc1nnc(NC(=O)c2nc(S(=O)(=O)Cc3ccccc3)ncc2Cl)s1", "activity": 84.9}
{"compound": "CC/C(=N\\NC(=O)c1csc(C)c1C)c1cccs1", "activity": 55.5}
{"compound": "CN(C)c1ccc(C=Nc2ccccc2C(N)=O)cc1", "activity": 86.5}
{"compound": "CN1C(=O)c2ccccc2C(C(=O)NCCCN2CCCC2)C1c1c[nH]c2ccccc12", "note": "(centres undefined)", "activity": 55.5}
{"compound": "O=Nc1c2cc(-c3ccccc3)[nH]nc-2c2ccccc12", "activity": 78.7}
{"compound": "COc1cc(NC(=O)Nc2nc(C(N)Cc3ccc(C(F)(F)F)cc3)cs2)cc(OC)c1OC", "note": "(centres undefined)", "activity": 74.6}
{"compound": "CCOC(=O)c1c(C)nc2c3ccccc3ccn12", "activity": 58.9}
{"compound": "O=C(c1ccccc1)n1c(=S)nc2ccccn21", "activity": 85.5}
{"compound": "O=C(CSc1nnc(NC(=O)c2ccc3c(c2)OCO3)s1)NCc1ccco1", "activity": 83.7}
{"compound": "c1ccc2nc(-c3ccc(N4CCOCC4)cc3)ccc2c1", "activity": 69}
{"compound": "CCOC(=O)C1=CCN(S(=O)(=O)c2ccccc2Cl)C1c1cccc(F)c1", "note": "(centres undefined)", "activity": 11.8}
{"compound": "Cc1cccc(NC(=S)NC(=O)c2ccc(-c3ccccc3)cc2)n1", "activity": 55.3}
{"compound": "Cc1nc2nc(C)n(CCN3CCOCC3)c(=O)c2c(-c2cccc([N+](=O)[O-])c2)c1C(=O)CCCCCCCCCCN1CCC(c2ccccc2)(c2ccccc2)CC1", "activity": 89.9}
{"compound": "CCC(=O)c1ccc(OCC(=O)OCC(=O)N2CCCc3ccccc32)cc1", "activity": -14.8}
{"compound": "CC(C)[C@@H](CO)NC(=O)c1ccc2c3n(nc2c1)-c1ccccc1CO3", "activity": 71.6}
{"compound": "COc1ccc2cc(-c3ccccc3)ncc2c1", "activity": 63.7}
{"compound": "O=C(OCn1ncc(Cl)c(Cl)c1=O)c1ccc(C(F)(F)F)cc1", "activity": 94}
{"compound": "CC(C)(C)c1ccc(C(=O)Nc2cnccn2)cc1", "activity": 82.2}
{"compound": "COC(=O)c1cccc(NC(=O)c2cc3ccccc3o2)c1", "activity": 58.6}
{"compound": "CN1/C(=C/C(=O)c2cccs2)Sc2ccccc21", "activity": 47}
{"compound": "O=C(/C=C/c1ccco1)Nc1ccc2c(c1)OCCO2", "activity": 65.1}
{"compound": "CC(C)n1c(/C=C/c2ccccc2)nc2ccccc21", "activity": 69.3}
{"compound": "Cc1ccc(C(=O)Nc2ccc3c(c2)OCO3)cc1", "activity": 63}
{"compound": "O=C(COc1ccc2c(c1)OCO2)Nc1nccs1", "activity": 54}
{"compound": "O=C(CC1SC(=O)N(Cc2cccc3ccccc23)C1=O)Nc1nccs1", "note": "(centres undefined)", "activity": 74.3}
{"compound": "N#Cc1cc2c(nc1SCC(=O)Nc1nccs1)CCCCC2", "activity": 69.2}
{"compound": "C/C(=N\\NC(=O)c1ccncc1)c1cccc(NC(=O)c2ccc(C(C)(C)C)cc2)c1", "activity": 81.6}
{"compound": "COc1ccc(C(=O)NC(=O)Nc2cc(C)ccn2)cc1", "activity": 95.4}
{"compound": "CCN(CC)S(=O)(=O)c1cccc(NC(=O)Nc2cccc(C(F)(F)F)c2)c1", "activity": 53}
{"compound": "CCOC(=O)c1cn2nc(N3CCCCC3)ccc2n1", "activity": 72.9}
{"compound": "C#CCN(C[C@@H]1[C@@H](OC(=O)NCc2ccccc2F)[C@@H](OC(=O)NCc2ccccc2F)Cn2c(=O)ccc(=O)n21)S(=O)(=O)c1ccc(C)cc1", "activity": 93.6}
{"compound": "COc1cc(NC(=O)c2cc3cccc(OC)c3o2)cc(C(=O)Nc2cccc(C(F)(F)F)c2)c1", "activity": 33.5}
